Results published in PubChem BioAssay (Tox21).
Results filed as inconclusive are left out. Where a call stands in place of a potency, no number is given. Unmarked numbers belong to inactive results. Activity calls are given as the source filed them. Unless noted, calls follow the shape of the dose curve; as a rule, active = well fitted curve in the direction sought with a large enough effect in the repeat runs; inconclusive = weak or mixed curves; inactive = no such curve, though single readings can be large; an effect the other way counts as inactive or inconclusive.

Legend:
[1] = qHTS assay to identify aromatase inhibitors - cell viability counter screen (AID 743084);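 also: cells stimulated with testosterone during compound exposure; nearly all actives have a fitted effect of over 55% in size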
[2] = target: Aryl hydrocarbon receptor (Homo sapiens) (UniProt P35869); test: qHTS assay to identify small molecule that activate the aryl hydrocarbon receptor (AhR) signaling pathway (AID 743085); also: nearly all actives have a fitted effect of over 15% in size; also: potency is read from the fitted curve at half-maximal effect;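 as to activation: HG2L7.5c1 human HepG2 liver cells with stably integrated DRE-driven firefly reporter; series mostly up to about 70 µM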
Sequence of Aryl hydrocarbon receptor (Homo sapiens) (P35869 whole entry, looked up): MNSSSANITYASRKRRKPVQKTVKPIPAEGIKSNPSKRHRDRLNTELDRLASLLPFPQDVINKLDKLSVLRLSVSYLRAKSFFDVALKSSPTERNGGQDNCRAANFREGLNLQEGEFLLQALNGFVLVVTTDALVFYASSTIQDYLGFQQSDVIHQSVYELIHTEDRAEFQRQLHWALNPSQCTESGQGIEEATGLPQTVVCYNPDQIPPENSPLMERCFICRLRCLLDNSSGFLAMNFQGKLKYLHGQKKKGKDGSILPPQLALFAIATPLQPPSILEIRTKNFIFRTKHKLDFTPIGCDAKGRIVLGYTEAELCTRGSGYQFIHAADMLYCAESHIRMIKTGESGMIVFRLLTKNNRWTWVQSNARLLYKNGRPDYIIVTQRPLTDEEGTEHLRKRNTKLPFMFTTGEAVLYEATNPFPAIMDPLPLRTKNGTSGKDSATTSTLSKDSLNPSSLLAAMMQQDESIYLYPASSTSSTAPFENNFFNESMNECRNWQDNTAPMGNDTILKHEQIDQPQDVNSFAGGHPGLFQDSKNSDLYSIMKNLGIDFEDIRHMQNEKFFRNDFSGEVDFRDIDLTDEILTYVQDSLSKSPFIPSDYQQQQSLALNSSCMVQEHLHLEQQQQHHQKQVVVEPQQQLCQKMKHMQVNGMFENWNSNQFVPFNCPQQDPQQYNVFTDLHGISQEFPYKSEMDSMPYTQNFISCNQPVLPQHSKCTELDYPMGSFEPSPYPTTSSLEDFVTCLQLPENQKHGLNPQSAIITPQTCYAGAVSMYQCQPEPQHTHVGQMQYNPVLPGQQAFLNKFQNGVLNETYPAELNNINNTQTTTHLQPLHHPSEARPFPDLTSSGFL
How it was run: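 A multiplexed format paired cell viability (CellTiter-Fluor fluorescence) with AhR-dependent luciferase output (ONE-Glo luminescence) in the same wells of HepG2 DRE-luc cells after 24 h compound exposure at 37C.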

[3] = qHTS assay to identify small molecule that activate the aryl hydrocarbon receptor (AhR) signaling pathway - cell viability counter screen (AID 743086);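 also: HepG2 liver cells carrying the AhR DRE luciferase reporter; series mostly up to about 70 µM; nearly all actives have a fitted effect of over 45% in size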
How it was run: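 HepG2-AhR-luc (HG2L7.5c1) cells, 4000/well, treated 24 h at 37 C with compound; viability measured as CellTiter-Fluor fluorescence after 30 min in the same wells as the luciferase read.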

[4] = target: Peroxisome proliferator-activated receptor gamma (Homo sapiens) (UniProt P37231); test: qHTS assay to identify small molecule agonists of the peroxisome proliferator-activated receptor gamma (PPARg) signaling pathway (AID 743094; active = well fitted activation curve with a large enough effect in the signal ratio in the repeat runs, not every such curve was filed as active; the % refers to the signal ratio)
Sequence of Peroxisome proliferator-activated receptor gamma (Homo sapiens) (P37231 whole entry, looked up): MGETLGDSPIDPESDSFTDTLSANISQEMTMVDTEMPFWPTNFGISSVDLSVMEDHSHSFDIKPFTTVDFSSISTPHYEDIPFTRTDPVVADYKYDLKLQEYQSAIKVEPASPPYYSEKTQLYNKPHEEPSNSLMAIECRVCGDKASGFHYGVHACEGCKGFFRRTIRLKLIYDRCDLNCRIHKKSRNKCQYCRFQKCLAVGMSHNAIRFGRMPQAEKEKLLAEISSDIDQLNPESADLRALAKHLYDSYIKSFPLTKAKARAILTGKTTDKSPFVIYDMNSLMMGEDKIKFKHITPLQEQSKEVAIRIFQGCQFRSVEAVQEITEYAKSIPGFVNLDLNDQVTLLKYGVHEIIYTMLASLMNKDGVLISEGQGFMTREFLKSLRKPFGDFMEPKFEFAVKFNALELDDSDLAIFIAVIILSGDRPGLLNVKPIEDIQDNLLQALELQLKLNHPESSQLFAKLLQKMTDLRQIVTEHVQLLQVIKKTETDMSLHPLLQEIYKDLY
How it was run: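 GeneBLAzer PPARg UAS-bla HEK293H cells carrying a stably integrated beta-lactamase reporter were pre-incubated 5 h at 37C, then exposed to compounds in DMSO for 17 h at 37C; LiveBLAzer B/G FRET substrate was added for 1 h at room temperature and fluorescence read.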

[5] = qHTS assay to identify small molecule antagonists of the peroxisome proliferator-activated receptor gamma (PPARg) signaling pathway - cell viability counter screen (AID 743194); also: nearly all actives have a fitted effect of over 55% in size
How it was run: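 Cytotoxicity counter screen in PPARg-bla HEK293H cells, same wells as reporter assay. Compounds plus 50 nM rosiglitazone (final) for 17 h at 37 C, then viability read by CellTiter-Glo luminescence.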

[6] = qHTS assay for small molecule agonists of the antioxidant response element (ARE) signaling pathway (AID 743202; active = well fitted activation curve with a large enough effect in the signal ratio in the repeat runs, not every such curve was filed as active; the % refers to the signal ratio)
How it was run: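 ARE-bla HepG2 cells (beta-lactamase reporter under the antioxidant response element), plated 5 hours, then exposed to compounds 16 hours at 37 C. LiveBLAzer B/G FRET substrate added for 2 hours at room temperature; fluorescence intensity read.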

[7] = qHTS assay for small molecule agonists of the antioxidant response element (ARE) signaling pathway - cell viability counter screen (AID 743203; calls by dose curve; also: nearly all actives have a fitted effect of over 55% in size)
How it was run: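 CellSensor ARE-bla HepG2 cells, 2,000 per well, rested 5 hrs at 37C/5% CO2, then exposed to compound in DMSO for 16 hrs; viability read as CellTiter-Glo luminescence after 30 min at room temperature, in the reporter wells.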

[8] = qHTS assay for small molecule activators of the heat shock response signaling pathway - cell viability counter screen (AID 743209); also: nearly all actives have a fitted effect of over 50% in size
How it was run: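 CellSensor HSE-bla HeLa cells, plated overnight at 37 C/5% CO2, were exposed to compounds in DMSO for 5 h at 37 C. Viability was then read in the same wells by CellTiter-Glo luminescence after 30 min at room temperature.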

[9] = target: Peroxisome proliferator-activated receptor gamma (Homo sapiens) (UniProt P37231); test: qHTS assay to identify small molecule antagonists of the peroxisome proliferator-activated receptor gamma (PPARg) signaling pathway (AID 743191; calls by dose curve; also: series mostly up to about 63 µM; nearly all actives have a fitted effect of over 30% in size)
How it was run: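 GeneBLAzer PPARg UAS-bla HEK293H cells, 5 h post-plating, exposed to compounds 17 h at 37C. LiveBLAzer B/G FRET substrate added for 1 h at room temperature; beta-lactamase reporter read by fluorescence intensity.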

[10] = qHTS assay for small molecule activators of the heat shock response signaling pathway (AID 743210; active = well fitted activation curve with a large enough effect in the signal ratio in the repeat runs, with a control signal flat, not every such curve was filed as active; the % refers to the signal ratio; also: series mostly up to about 63 µM)
How it was run: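 HSE-bla HeLa cells (beta-lactamase reporter under heat shock response elements), plated overnight, then exposed to compounds 5 h at 37 C; LiveBLAzer B/G FRET substrate added, 2.5 h at room temperature, fluorescence intensity read.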

O=[N+]([O-])c1ccc(Oc2ccc([N+](=O)[O-])cc2)cc1
Potency [1]: inactive | Potency [2]: inactive | Potency [3]: inactive | outcome [4]: inactive | Potency [5]: inactive | Potency [6]: inactive | outcome [7]: inactive | outcome [8]: inactive

CC(CCO)CCCC(C)(C)O (stereo unspecified)
Potency [1]: inactive | Potency [2]: inactive | Potency [3]: inactive | outcome [4]: inactive | outcome [9]: inactive | Potency [5]: inactive | outcome [7]: inactive | outcome [8]: inactive | outcome [10]: inactive

COc1ccc(COC=O)cc1
Potency [1]: inactive | Potency [2]: inactive | Potency [3]: inactive | outcome [4]: inactive | Potency [5]: inactive | Potency [6]: inactive | outcome [7]: inactive | outcome [8]: inactive

CCC(=O)c1cccc(Cl)c1
Potency [1]: inactive | Potency [2]: inactive | Potency [3]: inactive | outcome [4]: inactive | outcome [9]: inactive | Potency [6]: inactive | outcome [7]: inactive | outcome [8]: inactive | outcome [10]: inactive

CCN(CC)C(=O)c1ccc(O)c(OC)c1
Potency [1]: inactive | Potency [2]: inactive | Potency [3]: inactive | outcome [4]: inactive | outcome [9]: inactive | Potency [5]: inactive | Potency [6]: inactive | outcome [7]: inactive | outcome [10]: inactive

COCCOC(=O)CC#N
Potency [1]: inactive | Potency [2]: inactive | Potency [3]: inactive | outcome [4]: inactive | Potency [5]: inactive | Potency [6]: inactive | outcome [7]: inactive | outcome [8]: inactive

COc1ccc(N=[N+]([O-])c2ccc(OC)cc2)cc1
Potency [1]: inactive | Potency [2]: 9.59 µM (active) | Potency [3]: inactive | outcome [4]: inactive | outcome [9]: inactive | Potency [5]: inactive | outcome [7]: inactive | outcome [8]: inactive | outcome [10]: inactive

O=[N+]([O-])c1ccc(CCO)cc1
Potency [1]: inactive | Potency [2]: inactive | Potency [3]: inactive | outcome [4]: inactive | Potency [5]: inactive | Potency [6]: inactive | outcome [7]: inactive | outcome [8]: inactive | outcome [10]: inactive

CC/C=C\CCCCO
Potency [1]: inactive | Potency [2]: inactive | Potency [3]: inactive | outcome [4]: inactive | Potency [5]: inactive | Potency [6]: inactive | outcome [7]: inactive | outcome [8]: inactive

CO[Si](OC)(OC)OC
Potency [1]: inactive | Potency [2]: inactive | Potency [3]: inactive | outcome [4]: inactive | Potency [5]: inactive | Potency [6]: inactive | outcome [7]: inactive | outcome [8]: inactive

CC(=O)NC(Cc1ccccc1)C(=O)O (stereo unspecified)
Potency [1]: inactive | Potency [2]: inactive | Potency [3]: inactive | outcome [4]: inactive | outcome [9]: inactive | outcome [7]: inactive | outcome [10]: inactive

CC(=O)N[C@@H](CCC(N)=O)C(=O)O
Potency [1]: inactive | Potency [2]: inactive | Potency [3]: inactive | outcome [4]: inactive | Potency [5]: inactive | Potency [6]: inactive | outcome [7]: inactive | outcome [8]: inactive | outcome [10]: inactive

C=C(C)C(=O)NCCC[N+](C)(C)C
Potency [1]: inactive | Potency [2]: inactive | Potency [3]: inactive | outcome [4]: inactive | outcome [9]: inactive | Potency [5]: inactive | Potency [6]: inactive | outcome [7]: inactive | outcome [10]: inactive

CN(C)C(=O)Nc1ccccc1
Potency [1]: inactive | Potency [2]: inactive | Potency [3]: inactive | outcome [4]: inactive | Potency [5]: inactive | Potency [6]: inactive | outcome [7]: inactive | outcome [8]: inactive

CCCCc1ccc(N)cc1
Potency [1]: inactive | Potency [2]: inactive | Potency [3]: inactive | outcome [4]: inactive | outcome [9]: inactive | Potency [6]: inactive | outcome [7]: inactive | outcome [8]: inactive | outcome [10]: inactive

CCCCNc1ccccc1
Potency [1]: inactive | Potency [2]: inactive | Potency [3]: inactive | outcome [4]: inactive | outcome [9]: inactive | Potency [5]: inactive | Potency [6]: inactive | outcome [7]: inactive | outcome [10]: inactive

Cc1cc(C)c(NC(=O)CN(CC(=O)O)CC(=O)O)c(C)c1Br
Potency [1]: inactive | Potency [2]: inactive | Potency [3]: inactive | outcome [4]: inactive | outcome [9]: inactive | Potency [5]: inactive | Potency [6]: inactive | outcome [7]: inactive | outcome [10]: inactive

NC(N)=NS(=O)(=O)c1ccc(N)cc1
Potency [1]: inactive | Potency [2]: inactive | Potency [3]: inactive | outcome [4]: inactive | outcome [9]: inactive | Potency [5]: inactive | Potency [6]: inactive | outcome [7]: inactive | outcome [10]: inactive

CCC(C(=O)NC(N)=O)c1ccccc1 (stereo unspecified)
Potency [1]: inactive | Potency [2]: inactive | Potency [3]: inactive | outcome [4]: inactive | outcome [9]: inactive | Potency [5]: inactive | outcome [8]: inactive

NC(=S)Nc1cccc2ccccc12
activity change, negative = cytotoxicity [1]: 1.26% [at 8.47 µM] | activation [2]: 0.499% [at 8.47 µM] | viability change, negative = cytotoxic [3]: 1.55% [at 8.47 µM] | activation [4]: -10.4% [at 7.08 µM] | activity change, negative = cytotoxicity [5]: 9.83% [at 5.95 µM] | activation [6]: -5.35% [at 8.36 µM] | viability change, negative = cytotoxic [7]: 10% [at 8.36 µM] | activity change, negative = cytotoxicity [8]: -5.69% [at 5.95 µM]

CCCCCCOC(=O)CC(CC(=O)OCCCCCC)(OC(=O)CCC)C(=O)OCCCCCC
Potency [1]: inactive | Potency [2]: inactive | Potency [3]: inactive | outcome [4]: inactive | Potency [5]: inactive | Potency [6]: inactive | outcome [7]: inactive | outcome [8]: inactive

C=CCn1c(=O)n([C@@H]2O[C@H](CO)[C@@H](O)[C@H]2O)c2nc(N)[nH]c(=O)c21
Potency [1]: inactive | Potency [2]: inactive | Potency [3]: inactive | outcome [4]: inactive | Potency [5]: inactive | Potency [6]: inactive | outcome [7]: inactive | outcome [8]: inactive

Oc1cc(O)c2c(c1)O[C@H](c1ccc(O)c(O)c1)[C@H](O)C2
Potency [1]: inactive | Potency [2]: inactive | Potency [3]: inactive | outcome [4]: inactive | outcome [9]: inactive | outcome [7]: inactive | outcome [8]: inactive | outcome [10]: inactive

O=C(O)c1cccc(C(=O)O)n1
Potency [1]: inactive | Potency [2]: inactive | Potency [3]: inactive | outcome [4]: inactive | outcome [9]: inactive | Potency [5]: inactive | outcome [7]: inactive | outcome [10]: inactive

CCc1cc(S(=O)(=O)O)c2cc(C(C)C)cccc1-2
Potency [1]: inactive | Potency [2]: inactive | Potency [3]: inactive | outcome [4]: inactive | outcome [9]: inactive | Potency [5]: inactive | outcome [7]: inactive | outcome [8]: inactive | outcome [10]: inactive

OCC(O)[C@@H](O)[C@H](O)[C@H](O)CO[C@H]1O[C@H](CO)[C@@H](O)[C@H](O)[C@H]1O (stereo partly specified)
Potency [1]: inactive | Potency [2]: inactive | Potency [3]: inactive | outcome [4]: inactive | Potency [5]: inactive | Potency [6]: inactive | outcome [7]: inactive | outcome [8]: inactive

CCCCCCOC(=O)c1ccccc1O
Potency [1]: inactive | Potency [2]: inactive | Potency [3]: inactive | outcome [4]: inactive | Potency [5]: inactive | Potency [6]: inactive | outcome [7]: inactive | outcome [8]: inactive | outcome [10]: inactive

O=C1C(CCS(=O)c2ccccc2)C(=O)N(c2ccccc2)N1c1ccccc1 (stereo unspecified)
Potency [1]: inactive | Potency [2]: inactive | Potency [3]: inactive | outcome [4]: inactive | Potency [5]: inactive | Potency [6]: inactive | outcome [7]: inactive | outcome [8]: inactive | outcome [10]: inactive

NS(=O)(=O)c1cc2c(cc1Cl)NC(CSCc1ccccc1)=NS2(=O)=O
Potency [1]: inactive | Potency [2]: inactive | Potency [3]: inactive | outcome [4]: inactive | Potency [5]: inactive | outcome [7]: inactive | outcome [8]: inactive | outcome [10]: inactive

C=CC(=O)OCCCCCC
Potency [1]: inactive | Potency [2]: inactive | Potency [3]: inactive | Potency [5]: inactive | Potency [6]: inactive | outcome [7]: inactive | outcome [8]: inactive | outcome [10]: inactive

CC(C)[C@H](N)C(=O)OCCOCn1cnc2c(=O)[nH]c(N)nc21
Potency [1]: inactive | Potency [2]: inactive | Potency [3]: inactive | outcome [4]: inactive | Potency [5]: inactive | Potency [6]: inactive | outcome [7]: inactive | outcome [8]: inactive | outcome [10]: inactive

O=Cc1ccccc1[N+](=O)[O-]
Potency [1]: inactive | Potency [2]: inactive | Potency [3]: inactive | outcome [4]: inactive | Potency [5]: inactive | Potency [6]: inactive | outcome [7]: inactive | outcome [8]: inactive | outcome [10]: inactive

OC/C=C/c1ccccc1
Potency [1]: inactive | Potency [2]: inactive | Potency [3]: inactive | Potency [5]: inactive | Potency [6]: inactive | outcome [7]: inactive | outcome [8]: inactive | outcome [10]: inactive

Fc1ccccc1-c1ccccc1
Potency [1]: inactive | Potency [2]: inactive | Potency [3]: inactive | outcome [4]: inactive | Potency [5]: inactive | outcome [7]: inactive | outcome [8]: inactive | outcome [10]: inactive
